From PubChem BioAssay AID360 (National Center for Advancing Translational Sciences (NCATS), 2006)
Screen size: about 48,000 compounds; about 550 (1.1%) were called active. Not shown: some 4% with an inconclusive outcome. Many of the other results were omitted from the sample, so actives are more common in it than they were. A number with no mark means an inactive call. No stated cut-off is given here; in the data, active means potency below about 15 µM; inconclusive means mostly about 16 µM to 33 µM; inactive means weaker than that.

These compounds were tested against Lysosomal acid glucosylceramidase (Homo sapiens) (UniProt P04062) (assay: Glucocerebrosidase). Conditions: purified enzyme, resorufin glucoside fluorescence (screen aimed at inhibitors), 20 min.
Lysosomal acid glucosylceramidase (Homo sapiens), sequence (P04062 whole entry, looked up): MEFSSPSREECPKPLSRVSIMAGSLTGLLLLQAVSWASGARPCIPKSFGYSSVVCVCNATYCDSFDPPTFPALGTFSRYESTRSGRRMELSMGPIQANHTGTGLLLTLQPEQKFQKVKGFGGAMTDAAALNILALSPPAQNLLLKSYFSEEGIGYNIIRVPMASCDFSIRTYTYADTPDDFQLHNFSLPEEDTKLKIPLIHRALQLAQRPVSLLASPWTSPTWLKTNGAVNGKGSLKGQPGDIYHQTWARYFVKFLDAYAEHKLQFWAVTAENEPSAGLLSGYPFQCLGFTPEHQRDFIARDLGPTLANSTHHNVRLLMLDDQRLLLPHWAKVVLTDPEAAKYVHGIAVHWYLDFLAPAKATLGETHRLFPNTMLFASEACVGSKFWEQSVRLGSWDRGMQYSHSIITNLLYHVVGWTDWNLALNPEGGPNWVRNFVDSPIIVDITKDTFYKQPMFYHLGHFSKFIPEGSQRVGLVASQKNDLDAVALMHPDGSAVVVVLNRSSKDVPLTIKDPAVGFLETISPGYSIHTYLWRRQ
Description: NCGC Assay Overview: Beta-glucocerebrosidase catalyzes the hydrolysis of beta-glucocerebroside to glucose and ceramide. The inherited deficiency of beta-glucocerebrosidase results in Gaucher disease, which is characterized by a wide variety of symptoms including hepatosplenomegaly, anemia, thrombocytopenia, bony lesions and bone marrow infiltration with characteristic storage cells, known as Gaucher cells. There are also forms of the disorder affecting the central nervous system. Patients with the same genotypes can manifest with diverse clinical presentations and it is believed that improper folding and trafficking of beta-glucocerbrosidase may contribute to the phenotypes observed. Low molecular weight molecules, acting as chaperones, may potentially restore trafficking of misfolded beta-glucocerebrosidase from the endoplasmic reticulum to the lysosomes, thereby enhancing functional lysosomal beta-glucocerebrosidase activity. Using normal beta-glucocerebrosidase, an assay was developed to screen for small molecule inhibitors that could potentially act as molecular chaperones on the mutant forms [developed with NIH investigator Dr. Ellen Sidransky's laboratory]. Two pro-fluorescent substrates were chosen for two screens against a small molecule library. One beta-glucocerebrosidase assay used Resorufin beta-D-Glucopyranoside (Marker Gene Technology Inc.), generating a red fluorescent product. The second assay used Fluorescein di-beta-D-Glucopyranoside, generating a blue fluorescent product. […] The IC50 values of Conduritol B Epoxide, a known glucocerebrosidase inhibitor, were determined to be 87.5 uM and 117 uM, respectively. The use of two difference pro-fluorescent substrates in the screens helped to eliminate false positives. All compounds were screened in a titration series resulting in AC50s (e.g., IC50s or EC50s).
NCGC Assay Protocol Summary: Both enzyme and substrate were diluted in buffer composed of 50mM citric acid/KH2PO4, 10mM sodium taurocholate and 0.01% tween-20 at pH 5.9. The final concentration of the enzyme was 0.2 nM in both assays. The compound library was titrated in 7 to 15 concentrations for the primary screens with a final concentration ranging from 0.6 nM to 50 uM. This particular assay protocol is for the "red" substrate, and it was performed in 1536-well plate format as follows: Red fluorescence substrate assay: 2 uL enzyme 23 nL compound 1 uL substrate (final concentration of 30 uM) Incubate at room temperature (RT) for 20 minutes Read the plate in Viewlux plate reader (Ex=548(7) and Em=600(10)).
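Further: the screen sought inhibitors.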
Potency means the concentration at half of the fitted maximal effect.

Row | Compound | Potency
1 | CC(=O)c1c(O)n(C2CCCCCC2)c(=O)[nH]c1=O | > 76.9 µM
2 | CC(C)c1ccc(O)c(CN2CCN(c3ccccc3)CC2)c1 | 10.2 µM (active)
3 | Fc1ccc(N2CCN(Cc3ccc4c(c3)OCO4)CC2)cc1 | > 76.9 µM
4 | CC(=NCC1CCCO1)c1c(O)n(-c2ccccc2)c(=O)[nH]c1=O (stereo not given) | > 76.9 µM
5 | O=C(c1cc(-c2ccncc2)nc2ccccc12)N1CCC2(CC1)OCCO2 | > 76.9 µM
